Laboratory results from ChEMBL document CHEMBL3988442, “University of Dundee, Small-Polar-MMV Screening Library” (2021).
The whole screen tested about 48,000 compounds, of which about 13,000 (27%) showed an effect of 50% or more. Some of the results follow.

These molecules were tested on Wolbachia pipientis (assay: Anti-Wolbachia Cell-Based Screen). Settings: 5 µM.
Assay type: functional
Parameters: scale not given: in the data most compounds retested in dose-response had high values

SMILES | Percent Effect [%]
COCC1CC2(CCN(Cc3nccs3)CC2)CN1Cc1ccccn1.O=C(O)C(F)(F)F.O=C(O)C(F)(F)F.O=C(O)C(F)(F)F (configuration not stated) | 106.7
CCNC(=O)[C@@H]1C[C@H](NC(=O)c2ccc(C)s2)CN1Cc1ccc(C)o1 | 103.2
Cc1ncc(CNC2CCCN(Cc3noc(C4CC4)n3)C2)s1 (configuration not stated) | -12.11
Cc1noc(C)c1-c1n[nH]c2c1CN(S(=O)(=O)c1cccnc1)CC2 | 2.189
CCOc1ccc(N2CCC(C(O)c3ccccc3)CC2)nn1 (configuration not stated) | -5.535
CCC(=O)N1CCC(c2nc(N3CCCC3)ncc2S(C)(=O)=O)CC1 | 99.88
COc1ccc(C(=O)N2CCOC(Cc3cccc(C(F)(F)F)c3)C2)o1 (configuration not stated) | -4.741
Oc1cc(-c2cccs2)nc(C2CCCN(CC3=CCCOC3)C2)n1 (configuration not stated) | 158.9
CCCN1CCc2nc(SCc3ccc(F)cc3)[nH]c(=O)c2C1 | 101.4
CCN1CCN(c2ccc(F)cc2C(C)NCc2noc(C)n2)CC1 (configuration not stated) | 6.672
CN(C)c1ncc(-c2ccncc2)c(CCNC(=O)C2CC2)n1 | 144.3
CCOc1ccc(Cl)c(C(=O)N2CCN(c3ncccn3)CC2)n1 | 79.36
Cc1nnc2n1CCN(Cc1c(Cl)ccc3cccnc13)C2 | -10.28
CCOc1ncccc1C(=O)NC1CC(=O)N(CC(F)(F)F)C1 (configuration not stated) | -4.406
CC(=O)N(Cc1ccc(NCc2cnn(C(C)(C)C)c2)cc1)C(C)C | 111.1
O=C(Nc1ccc(F)c(Br)c1)N1CCCC1 | 7.891
CC(C)N1CCCC2(CCN(C(=O)CCCn3ccnc3)C2)C1=O (configuration not stated) | -2.08
CNC(=O)c1cc2c(nc1NC(C)C)CCN(C(=O)NC(C)C)CC2 | -1.585
CC(CN1CCOCC1)NC1CCN(Cc2cccc(O)c2)CC1 (configuration not stated) | -2.88
Cc1ncsc1C(=O)N(C)CCc1ccncc1 | -1.181
CCc1ccc(CN2CC[C@@H]3CN(S(C)(=O)=O)CCO[C@@H]3C2)o1.O=C(O)C(F)(F)F | 2.069
CCN1CCC(N2C[C@@H](C(=O)O)[C@H](c3cccc(OC)c3)C2)CC1 | 12.25
N#Cc1ccc(OC[C@]23COC[C@H]2CN(c2ncccn2)C3)nc1 | 98.67
COCCN1C[C@@H]2CN(c3ncccn3)C[C@@H]2C1=O | 3.665
O=C(NC1CC1)N1CCOCC2(C1)CN(c1ccccc1)C(=O)CO2 (configuration not stated) | 106.4

SMILES | Percent Effect [%]
CC1CCN(CC(=O)NC2CCN(C(C)c3ccccc3)CC2)CC1.Cl (configuration not stated) | 112.7
O=S(=O)(CCCc1ccccc1)Cc1nnnn1C1CC1 | -8.499
O=C(O)C(F)(F)F.O=C(O)C(F)(F)F.O=C1COC2(CCN(Cc3cccnc3)CC2)CN1c1ccccc1 | 95.43
CCC(c1nc(C(C)C)nn1-c1ccncc1C)n1cccn1 (configuration not stated) | -1.289
CCCNC(=O)c1ccc(S(=O)(=O)NCC2(O)CCCNC2)cc1 (configuration not stated) | -4.599
COc1ccc(CN2C[C@@H](F)[C@@H](OCc3nc4cnccc4[nH]3)C2)cn1 | -7.55
Cc1ccc([C@@H]2CN(S(=O)(=O)Cc3ccccc3)C[C@H]2N(C)C)cc1 | 2.624
CC(O)CN1CCN(C(=O)c2ccn(-c3cccc(Cl)c3)n2)CC1 (configuration not stated) | 1.72
OCCOc1ccc(NCc2cccc3cccnc23)cn1 | -13.71
Cc1cc(C)c2c(N3CCN(Cc4ncccc4C)CC3)ncnc2n1 | -39.06
c1ccc(CCCN2CCCC(Nc3cnc4ccccc4n3)C2)cc1 (configuration not stated) | 45.74
Cc1csc(C2CCCCN2C(=O)CCCn2cccn2)n1 (configuration not stated) | -9.362
Cc1nc2n(n1)CC(NCc1nc3ccccc3o1)CC2 (configuration not stated) | 12.54
CN1CC2(CCCN(c3cc(N4CCCCC4)ncn3)C2)OC1=O (configuration not stated) | -3.477
CN(C)C(=O)CN1CCOCC2(CCN(c3ncc(F)cn3)CC2)C1.O=C(O)C(F)(F)F | 94.37
O=C(CCCNC(=O)C1CCCO1)Nc1ccc(Cl)cc1 (configuration not stated) | 123.9
Cn1ncc2c(=O)[nH]c(CN3CCCc4cc(F)cc(F)c43)nc21 | -18.5
COc1cccc(OC2CN(C(=O)C3CCCN(C(=O)N(C)C)C3)C2)c1 (configuration not stated) | -3.604
CS(=O)(=O)NCc1noc2c1CN(C(=O)c1ccsc1)CC2 | 8.076
CS(=O)(=O)N1CC[C@H]2C[C@@H](C(=O)N3CCOCC3)O[C@@H]2C1 | -11.49
O=C(NCC1CCCCO1)c1ccc(-c2cccs2)[nH]c1=O (configuration not stated) | 23.71
Cc1ccc(C(=O)N2CCc3ncnc(C)c3CC2)o1 | -4.866
O=C(CCCn1cncn1)N1CCC2(CCCN(C3CCCC3)C2=O)C1 (configuration not stated) | -21.81
COCCn1ccc(=O)c(OCC(=O)Nc2cccc(C(C)=O)c2)c1C | 6.255
Cc1nc(CC(=O)N2CCCN(c3ccc(F)cc3)CC2)cs1 | 6.987

SMILES | Percent Effect [%]
CNc1ccnc(N(C)Cc2cc(-c3cccs3)n[nH]2)n1 | 8.932
COCCCn1ccc(NC(=O)NCCCn2ccnc2)n1 | 5.848
Cc1ccc(C(NC(=O)CCNC(=O)c2ccoc2)C(F)(F)F)cc1 (configuration not stated) | 20.44
CCOc1ccc(Cl)c(C(=O)NCc2ccc(C(=O)NC)cc2)n1 | -13.09
CN(Cc1ccccn1)C(=O)c1ccc2c(c1O)OC(C)(C)C2 | -37.36
CC(NCCc1nccn1Cc1ccccc1)c1ccsc1 (configuration not stated) | 1.494
NC(=O)c1cnn2c1NCC(CNCCc1ccco1)C2 (configuration not stated) | -4.106
CCC[C@@H]1CN(Cc2ccc(N(C)C)nc2)C[C@H]1N(C)C | -0.1894
COCC(NC(=O)c1ccc(O)nc1)c1ccc(C)o1 (configuration not stated) | 3.678
Cc1cccc(-n2nc(CC(C)C)nc2CS(C)(=O)=O)c1 | 2.26
Cc1cc(F)ccc1CN1CCCC2(C1)OCCO2 | -1.552
Cn1c(CN2CCCC2)nnc1C1CCCN(C(=O)CN2CCCC2)C1 (configuration not stated) | -18.41
COc1cccc(-c2nccnc2C2CCN(C(C)=O)CC2)c1 | -11.4
Cc1nn(C)cc1CN(C)Cc1cc2c(cc1OC(F)F)OCO2 | 5.231
COC(=O)CCNC(=O)c1ccc(NC(=O)N(C)CC(C)(C)C)cc1 | 28.42
NC(c1ccc(F)cc1)c1cccs1 (configuration not stated) | 14.08
CC(NC(=O)Nc1cccnc1N1CCOCC1)c1ccncc1 (configuration not stated) | -4.832
Cc1csc(-c2ccc(NC(=O)N3CCOCC3)cc2)n1 | 9.555
CCn1cc(S(=O)(=O)N2CCN(S(=O)(=O)c3ccc(Br)s3)CC2)c(C)n1 | 110.7
CNS(=O)(=O)c1csc(C(=O)N(C)Cc2ccccc2C)c1 | -9.289
CC(C)Nc1nc2c(c(NC3CC3)n1)CN(C(=O)c1ccsc1)CC2 | 4.633
COc1ccc(OCc2cc(C(=O)N3CC=CC3)n[nH]2)c(Cl)c1 | 6.358
Cc1ccc(S(=O)(=O)NCCNC(=O)c2ccoc2)cc1C | 3.538
COCC(=O)N1CCc2nc(NC(C)C)nc(NC(C)C)c2CC1 | 95.04
CS(=O)(=O)N1CCCC1c1ccnc2nccn12 (configuration not stated) | 122.4

SMILES | Percent Effect [%]
CCN(C)c1ncnc2c1CCN(C(=O)c1cccn1C)CC2 | -8.14
Cc1nc(C2CCCN(C(=O)c3cnn(C(C)(C)C)c3)C2)no1 (configuration not stated) | 1.32
Cn1c(=O)[nH]c(=O)n2c(CC(=O)Nc3c(Cl)cccc3Cl)cnc12 | 100.8
Cc1cnn(C2CN(Cc3noc(-c4ccccc4)n3)C2)c1 | 6.311
COCCC(=O)N1CCN(CC2CC2)c2ncccc2C1 | -45.17
CN(CC(=O)NC(Cc1ccsc1)c1cccnc1)Cc1ccccn1.Cl (configuration not stated) | 89.62
CCc1c(C(=O)N2CC(C)OC(C)(C)C2)cnn1-c1ccccn1 (configuration not stated) | -9.37
CC(C)(C(=O)NCCCC(N)=O)c1cccc(Br)c1 | 6.793
Cc1cc(C)n(Cc2ccc(C(=O)NCCN3CCOCC3)cc2)n1 | 0.4084
CSC1=Nc2c(cnn2-c2ccc(C)cc2)C2=NCCCN12 | 111.5
Cc1nc(-c2ccccc2C)n(CC(=O)NC(C)C2CC2)n1 (configuration not stated) | -5.719
O=C(CCn1cncn1)NC1(c2cccc(Br)c2)CCC1 | 14.53
CN1CC(=O)N(c2cccnc2)CC12CCN(C(=O)C1CCCCC1)C2.O=C(O)C(F)(F)F.O=C(O)C(F)(F)F (configuration not stated) | -22.33
Cl.Cl.O=C(NCc1cncc2c1CCN(Cc1ccc(F)cc1)C2)C1CC1 | -3.295
Cc1cccc(CN2CCCC3(CCC(=O)N3CCN(C)C)CC2)n1.O=C(O)C(F)(F)F.O=C(O)C(F)(F)F (configuration not stated) | 115.9
CN(Cc1ccccc1)C1(C(=O)O)Cc2ccccc2C1 | 1.396
CN(C)c1ncccc1CNCc1cccc(O)c1 | 107.5
CCc1ccc(CNC(=O)c2ccc(N3CCOC3=O)cc2)s1 | -4.456
CC(C)OCc1nn(CC2CC2)c2c1CN(Cc1ccco1)CC2.O=C(O)C(F)(F)F | 3.908
CCc1n[nH]c(C2CN(C(=O)c3cscn3)CCO2)n1 (configuration not stated) | 131.5
N#CCCN(Cc1ccco1)C(=O)CN1CCCC1c1cccs1 (configuration not stated) | -7.66
Cc1cc(C(=O)N2CCCC2)ccc1NCC(=O)N1CCCCC1C (configuration not stated) | 98.59
